Test results from PubChem BioAssay AID757 (NMMLSC, 2007).
Out of some 190,000 compounds screened, about 520 (0.27%) were called active. Another 2% or so got no clear call; they are omitted.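 The calls were made as follows: active = GTP binding activity at least 20 points away from the 100% control level, either lower or higher; inconclusive = compound flagged as likely green fluorescent, judged across all proteins; inactive = the rest.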 Only a selection was taken, and actives are over-represented in it overall.

Biological target: Ras-related C3 botulinum toxin substrate 1 (Homo sapiens) (UniProt P63000)
Assay: wildtype Rac1 GTP binding modulators, primary screen, biochemical, GST-Rac1 beads, flow cytometry, multiplex (AID 757)
Conditions: fluorescent GTP binding, at 10 µM, actives lie on both sides, 0 = cold GTP competed, 100 = untreated

Compound	GTP binding activity (% of control)
CC1CN(CCCOc2ccccc2-c2ccccc2)CC(C)O1 (stereo not given)	94% (inactive)
CCC/C(O)=C1\C(=O)CC(C)(C)CC1=Nc1ccccc1OC	125% [activator] (active)
COC(=O)CC1=NN(c2ccccc2)C(=O)C1	101% (inactive)
Cc1cc(C)cc(NC(=O)CSc2ccccc2)c1	95% (inactive)
c1ccc(-c2nnc(N3CCOCC3)c3ccccc23)cc1	97% (inactive)
Cn1c(=NC(=O)c2ccc3c(c2)OCCO3)sc2cc(S(C)(=O)=O)ccc21	100% (inactive)
CC1CCC(NC(=O)C2c3ccccc3C(=O)N2Cc2ccc3c(c2)OCO3)CC1 (stereo not given)	99% (inactive)
O=C(CNC1CCCCC1)NCC1(c2ccccc2)CCCC1	98% (inactive)
COc1cc(C(=S)NCc2ccccc2)cc(Br)c1O	79% (active)
CCCSc1nc2[nH]ncc2c(=O)[nH]1	100% (inactive)
Cc1ccc(SC(CC(=O)c2ccc(C(C)(C)C)cc2)C(=O)O)cc1 (stereo not given)	79% (active)
Cn1cnnc1SCc1nnc(-c2ccccc2Br)o1	87% (inactive)
CN(C)c1ccc(C(=S)N2CCN(C(=S)Nc3ccc(Cl)cc3)CC2)cc1	98% (inactive)
O=S(=O)(NCc1ccccc1)c1ccc(S(=O)(=O)N2CCCC2)cc1	102% (inactive)
COc1ccc(CC(NC(C)=O)C(=O)NC2CCN(C(=O)c3ccc(OC)c(OC)c3)CC2)cc1OC (stereo not given)	98% (inactive)
COc1ccccc1-c1noc(CSc2nc(C)cc(=O)[nH]2)n1	93% (inactive)
CCOC(=O)c1ccc(NNC(C)=O)c([N+](=O)[O-])c1	99% (inactive)
O=C(c1cn2ccccc2n1)N1CCc2c([nH]c3ccccc23)C1c1ccccn1 (stereo not given)	98% (inactive)
CC(=O)NCCC(=O)Nc1cc(S(=O)(=O)N2CCOCC2)ccc1N1CCOCC1	100% (inactive)
O=C(Nc1ccccc1C(=O)N1CCOCC1)c1ccc(Cl)cc1	98% (inactive)
Cc1c(NC(=S)NC(=O)CCc2ccccc2)c(=O)n(-c2ccccc2)n1C	101% (inactive)
CCOC(=O)c1sc2nc(C)nc(Nc3ccc(OC)c(OC)c3)c2c1C	89% (inactive)
O=C(O)/C=C/c1cn(Cc2ccccc2)nc1-c1cccs1	157% [activator] (active)
Oc1ccccc1N1CCN(C(=S)NCc2ccccc2)CC1	103% (inactive)
O=C(NCCCN1CCOCC1)c1ccccc1NS(=O)(=O)c1ccc(Br)cc1	100% (inactive)
CC(C)OC(=O)Cn1nc(C(F)(F)F)c2c1CCCC2	93% (inactive)
COCCN(CCOC)C(=S)Nc1ccccc1Cl	95% (inactive)
COc1cccc(OCCCN2CCCCCC2)c1	95% (inactive)

Compound	GTP binding activity (% of control)
CCN(CC)CCCNC(=O)Cn1cnc2sc(C)c(S(=O)(=O)N3CCN(c4ncccn4)CC3)c2c1=O	93% (inactive)
COc1ccc2ccccc2c1CNc1nnnn1C	93% (inactive)
COc1c(F)c(F)c(C(=O)O)c(Nc2ccccc2C)c1F	101% (inactive)
CCCCCN1CC(O)=C(c2ccccc2)C1=N	104% (inactive)
COC(=O)C1=C(C)NC(=O)/C1=C/c1ccc(CNS(=O)(=O)c2ccc(C)cc2)o1	100% (inactive)
CCc1ccc(C(=O)OCC(=O)NCC(F)(F)F)cc1	98% (inactive)
COc1ccc(/C=N/Nc2ncnc3sc4c(c23)CCCC4)cc1O	77% (active)
CC(=O)Nc1ccc(S(=O)(=O)NC2(C(F)(F)F)C(=O)NC(C)=C2C#N)cc1 (stereo not given)	105% (inactive)
CN(Cc1ccccn1)Cc1nc(-c2ccc(Cl)cc2)no1	101% (inactive)
O=C(/C=C\c1cn(-c2ccccc2)nc1-c1cccs1)N1CCOCC1	106% (inactive)
O=C(/C=C/c1ccc(Cl)cc1Cl)c1cccnc1	92% (inactive)
CN(C)/N=C/c1cn(-c2ccccc2)nc1-c1cccnc1	101% (inactive)
O=C1c2oc3ccc(Br)cc3c(=O)c2C(c2cccc(F)c2)N1CCO (stereo not given)	123% [activator] (active)
CC(C)(C)NC(=O)NC(=O)COC(=O)Cc1ccc(Cl)cc1Cl	101% (inactive)
O=C(NNC(=O)c1ccc(Cl)cc1Cl)c1cccs1	96% (inactive)
CCOC(=O)c1sc(NC(=O)c2cc(S(=O)(=O)N3CCOCC3)ccc2C)nc1C	102% (inactive)
O=C(Nc1cccc(CCc2ccccn2)c1)c1ccc(Cl)cc1	97% (inactive)
CC(C)CCN1CCN(C/C=C/c2ccco2)CC1CCO (stereo not given)	94% (inactive)
O=S(=O)(Nc1ccccn1)c1cccc(S(=O)(=O)c2ccc(Cl)cc2)c1	97% (inactive)
COc1ccccc1NC(=O)CCSc1nnc(-c2ccc(O)cc2)o1	95% (inactive)
COc1ccc(C)cc1NC(=O)NCc1ccccn1	103% (inactive)
O=C(CNC(=O)COc1ccccc1)NCCc1ccccn1	102% (inactive)
Cc1csc(CN(C)C(=O)CC2C(=O)NCCN2CC(C)(C)C)n1 (stereo not given)	98% (inactive)
COc1cccc(-n2c(=S)sc3c(=O)n(-c4ccccc4OC)c(SCC4OCCO4)nc32)c1	100% (inactive)
O=C(/C=C/c1ccccc1Cl)Nc1ccc(S(=O)(=O)Nc2ncccn2)cc1	100% (inactive)
O=C(CSc1ccccc1)Nc1ccc(NC(=O)c2ccco2)cc1	101% (inactive)
O=C(O)CC(SCC(=O)Nc1ccc(Br)cc1)C(=O)O (stereo not given)	96% (inactive)
